Laboratory results reported in PubChem BioAssay (Tox21).
Records with an inconclusive call do not appear. Active and inactive are the calls of the source. Unless noted, the call rests on the fitted dose curve; in most records, active means well fitted curve in the direction sought with a large enough effect in the repeat runs; inconclusive means weak or mixed curves; inactive means no such curve, though single readings can be large; an effect the other way counts as inactive or inconclusive.

Key:
[1] = A CellTox Green Cytotoxicity Assay to monitor cytotoxicity in HEK293 cells - 32 hour (AID 1224881); further: nearly all actives have a fitted effect of over 40% in size
In short: (§1)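 HEK293 cells premixed with CellTox Green dye were seeded at 600 cells/well and left 5 h at 37 C/5% CO2 before pin transfer of 23 nL compound in DMSO. Fluorescence from dye bound to dead-cell DNA was read during 40 h treatment.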

[2] = A CellTox Green Cytotoxicity Assay to monitor cytotoxicity in HepG2 cells - 0 hour (AID 1224882); further: nearly all actives have a fitted effect of over 35% in size
In short: (§2)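 HepG2 cells were seeded together with the CellTox Green dye at 600 cells/well, left 5 h at 37 C/5% CO2, then given compounds in DMSO. Fluorescence from dye bound to dead-cell DNA was read repeatedly over 40 h of treatment at 37 C.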

[3] = A CellTox Green Cytotoxicity Assay to monitor cytotoxicity in HepG2 cells - 32 hour (AID 1224883); further: nearly all actives have a fitted effect of over 50% in size
In short: as §2

[4] = A CellTox Green Cytotoxicity Assay to monitor cytotoxicity in HEK293 cells - 8 hour (AID 1224884); further: nearly all actives have a fitted effect of over 35% in size
In short: as §1

[5] = qHTS RealTime-Glo MT Cell Viability Assay in HepG2 cells - 16 hour (AID 1224885); further: nearly all actives have a fitted effect of over 50% in size; further: potency means the concentration at half of the fitted maximal effect
In short: (§3)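 Viability was tracked continuously by NanoLuc luminescence from prosubstrate reduced by living HepG2 cells, at successive time points over 40 h of compound exposure. Cells with reagent were preincubated 5 h at 37 °C before compound addition.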

[6] = qHTS RealTime-Glo MT Cell Viability Assay in HEK293 cells - 24 hour (AID 1224886); further: top concentration of the series differs between compounds; nearly all actives have a fitted effect of over 50% in size
In short: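 Viability tracked continuously by luminescence as live cells reduce a prosubstrate for NanoLuc; HEK293 cells preincubated 5 h, compound-treated at 37 C, and read at 0, 8, 16, 24, 32 and 40 h.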

[7] = qHTS RealTime-Glo MT Cell Viability Assay in HEK293 cells - 8 hour (AID 1224887); further: top concentration of the series differs between compounds; nearly all actives have a fitted effect of over 50% in size
In short: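 HEK293 cells mixed with RealTime-Glo reagents (NanoLuc plus cell-permeant prosubstrate) at 600 cells/well, preincubated 5 h at 37 C/5% CO2, then given 23 nL compound in DMSO. Nonlytic luminescence from viable cells was read at 0, 8, 16, 24, 32 and 40 h.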

[8] = A CellTox Green Cytotoxicity Assay to monitor cytotoxicity in HEK293 cells - 16 hour (AID 1224888); further: nearly all actives have a fitted effect of over 35% in size
In short: as §1

[9] = qHTS RealTime-Glo MT Cell Viability Assay in HepG2 cells - 0 hour (AID 1224889); further: nearly all actives have a fitted effect of over 50% in size
In short: as §3

[10] = A CellTox Green Cytotoxicity Assay to monitor cytotoxicity in HepG2 cells - 8 hour (AID 1224890); further: nearly all actives have a fitted effect of over 45% in size
In short: as §2

[11] = qHTS assay to identify small molecule antagonists of the estrogen receptor alpha (ER-alpha) signaling pathway using the BG1 cell line in the presence of 0.1 nM 17-beta-estradiol - cell viability counter screen (AID 1259241); further: nearly all actives have a fitted effect of over 40% in size
In short: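 Measures cytotoxicity alongside the ER-alpha antagonist readout: VM7Luc4E2 cells, charcoal-stripped serum, 0.1 nM 17beta-estradiol final, 22 hr compound incubation at 37C, CellTiter-Fluor fluorescence.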

[12] = qHTS assay to identify small molecule antagonists of the androgen receptor (AR) signaling pathway using the MDA cell line in the presence of 0.5 nM R1881 - cell viability counter screen (AID 1259242); further: nearly all actives have a fitted effect of over 45% in size
In short: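 MDA-kb2 cells (human breast carcinoma, stably carrying MMTV-luciferase reporter) were exposed to compounds with 0.5 nM R1881 (final) for 16 hr at 37C, 0% CO2; viability then read as live-cell protease fluorescence (CellTiter-Fluor, 30 min) in the same wells.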

[13] = target: Estrogen receptor (Homo sapiens) (UniProt P03372); experiment: qHTS assay to identify small molecule antagonists of the estrogen receptor alpha (ER-alpha) signaling pathway using the BG1 cell line in the presence of 0.1 nM 17-beta-estradiol (AID 1259244); further: nearly all actives have a fitted effect of over 50% in size
In short: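 VM7Luc4E2 cells (endogenous full-length ER-alpha, stable 4xERE-luciferase) were grown 5 days in phenol red-free medium with charcoal-stripped FBS, then exposed 22 h at 37C to compounds plus 0.1 nM (final) 17beta-estradiol; ONE-Glo luminescence read-out.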

[14] = qHTS assay to identify small molecule HDAC inhibitors (AID 1259364); further: top concentration of the series differs between compounds; nearly all actives have a fitted effect of over 45% in size
In short: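 Wild-type HCT-116 cells were plated overnight, exposed to compounds for 2 h at 37 °C, then given HDAC-Glo class I/II luminogenic reagent for 30 min at room temperature before luminescence was read.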

[15] = qHTS assay to identify small molecule HDAC inhibitors - cell viability counter screen (AID 1259365)
In short: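 Following a 2hr exposure of overnight-plated wild-type HCT-116 cells to DMSO-delivered compounds, CellTiter-Glo was added and luminescence recorded after 30min at room temperature.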

[16] = qHTS assay to identify small molecule agonists of the sonic hedgehog signaling (Shh) pathway - cell viability counter screen (AID 1259366); further: nearly all actives have a fitted effect of over 50% in size
In short: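 After a 4hr attachment at 37C, NIH/3T3 cells bearing an integrated Gli1-driven luciferase reporter were dosed with compounds. Treatment lasted 24hr, with the final hour including CellTiter-Fluor for a fluorescence viability measurement.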

[17] = qHTS assay to identify small molecule antagonists of the sonic hedgehog signaling (Shh) pathway - cell viability counter screen (AID 1259367); further: nearly all actives have a fitted effect of over 55% in size
In short: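 After a 4 hr settling period, 3T3 Gli1-Luc cells were treated with DMSO-dissolved chemicals and conditioned medium, kept 24 hr at 37C in 5% CO2, and assayed for viability by CellTiter-Fluor fluorescence following 1 hr reagent incubation.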

[18] = qHTS assay to identify small molecule agonists of the sonic hedgehog signaling (Shh) pathway (AID 1259368; calls by dose curve; further: series mostly up to about 92 µM; nearly all actives have a fitted effect of over 15% in size)
In short: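 NIH/3T3-derived 3T3Gli1-Luc cells carrying a stably integrated Gli1 response element–firefly luciferase reporter were plated, left 4 hr at 37 C, then given compounds in DMSO for 24 hr. Luminescence was read 30 min after adding luciferase reagent.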

[19] = qHTS assay to identify small molecule phospholipidosis (PLD) inducers (AID 1259344; active means well fitted curve in the direction sought with a large enough effect; an effect the other way counts as inactive or inconclusive)
In short: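 HepG2 cells grown on collagen I take up LipidTOX Red while exposed to compound for 24 h; after fixation they are imaged at 20x and pit metrics are extracted.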
On the % scale 0 is the no-effect control and ±100 the full control effect.

Estrogen receptor (Homo sapiens), sequence (P03372 whole entry, looked up): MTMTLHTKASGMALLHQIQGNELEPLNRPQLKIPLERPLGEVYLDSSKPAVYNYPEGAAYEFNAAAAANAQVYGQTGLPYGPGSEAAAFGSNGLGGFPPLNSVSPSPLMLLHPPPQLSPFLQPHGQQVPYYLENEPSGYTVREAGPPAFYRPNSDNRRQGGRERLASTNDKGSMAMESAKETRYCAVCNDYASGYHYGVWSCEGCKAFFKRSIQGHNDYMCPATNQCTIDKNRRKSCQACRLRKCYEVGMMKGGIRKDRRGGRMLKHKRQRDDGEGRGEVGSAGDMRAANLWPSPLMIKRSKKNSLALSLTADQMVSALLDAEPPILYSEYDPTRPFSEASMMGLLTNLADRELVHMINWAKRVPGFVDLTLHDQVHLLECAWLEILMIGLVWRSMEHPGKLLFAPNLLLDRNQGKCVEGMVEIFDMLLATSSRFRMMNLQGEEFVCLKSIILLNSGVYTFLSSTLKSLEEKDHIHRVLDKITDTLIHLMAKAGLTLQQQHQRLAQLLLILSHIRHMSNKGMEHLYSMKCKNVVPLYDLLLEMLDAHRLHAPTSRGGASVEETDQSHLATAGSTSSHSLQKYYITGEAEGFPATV

O=C(O)c1cccnc1C(=O)O
inactive: Potency [1] | Potency [2] | Potency [3] | Potency [4] | Potency [5] | Potency [6] | Potency [7] | Potency [8] | Potency [9] | Potency [10] | Potency [11] | Potency [12] | Potency [13] | Potency [14] | Potency [15] | Potency [16] | Potency [17] | Potency [18]

O=C(NCCCN1CCOCC1)c1ccc(Cl)cc1
inactive: Potency [1] | Potency [2] | Potency [3] | Potency [4] | Potency [5] | Potency [6] | Potency [7] | Potency [8] | Potency [9] | Potency [10] | Potency [11] | Potency [12] | Potency [13] | outcome [19] | Potency [15] | Potency [16] | Potency [17] | Potency [18]

C=CCCCCCCCCCCCCCCCC
inactive: cytotoxicity increase [1] -2.25% [at 6.97 µM] | cytotoxicity [2] -13.6% [at 6.97 µM] | cytotoxicity increase [3] -20.4% [at 6.97 µM] | cytotoxicity increase [4] -6.36% [at 6.97 µM] | activity change, negative = cytotoxic [5] -8.12% [at 6.97 µM] | activity change, negative = cytotoxicity [6] -6.06% [at 6.97 µM] | activity change, negative = cytotoxicity [7] -0.881% [at 6.97 µM] | activity change [8] -0.39% [at 6.97 µM, active compounds read high] | activity change, negative = cytotoxicity [9] -21.4% [at 6.97 µM] | cytotoxicity increase [10] -16.6% [at 6.97 µM] | activity change, negative = cytotoxicity [11] 0.274% [at 8.39 µM] | viability change, negative = cytotoxic [12] 2.55% [at 8.39 µM] | activity change, negative = inhibition [13] 11.9% [at 8.39 µM] | activity change, negative = inhibition [14] 2.22% [at 8.39 µM] | activity change, negative = cytotoxicity [15] -1.22% [at 8.39 µM] | viability change, negative = cytotoxic [16] 4.48% [at 8.39 µM] | viability change, negative = cytotoxic [17] 0.663% [at 8.39 µM]

C[Si](NC1CCCCC1)(NC1CCCCC1)NC1CCCCC1
inactive: Potency [1] | Potency [2] | Potency [3] | Potency [4] | Potency [5] | Potency [6] | Potency [7] | Potency [8] | Potency [9] | Potency [10] | Potency [11] | Potency [12] | Potency [13] | Potency [14] | Potency [15] | Potency [16] | Potency [17] | Potency [18]

CN1CCCN=C1/C=C/c1cccs1
inactive: Potency [1] | Potency [2] | Potency [3] | Potency [4] | Potency [5] | Potency [6] | Potency [7] | Potency [8] | Potency [9] | Potency [10] | Potency [11] | Potency [12] | Potency [13] | outcome [19] | Potency [15] | Potency [16] | Potency [17] | Potency [18]

CC1CC(O)CC(C)(C)C1 (stereo not given)
inactive: Potency [1] | Potency [2] | Potency [3] | Potency [4] | Potency [5] | Potency [6] | Potency [7] | Potency [8] | Potency [11] | Potency [12] | outcome [19] | Potency [14] | Potency [15] | Potency [16] | Potency [17] | Potency [18]

CC[C@H](NC(=O)c1cc(F)ccc1NS(=O)(=O)c1cccc2cccnc12)c1ccccc1
inactive: Potency [1] | Potency [2] | Potency [3] | Potency [4] | Potency [6] | Potency [7] | Potency [8] | Potency [10] | Potency [11] | Potency [12] | Potency [15] | Potency [16] | Potency [17] | Potency [18]
active: Potency [5] 46.3 µM
